Measurements from PubChem BioAssay (NCI).
About 83,000 compounds went through this panel and 20% of them were active in at least one assay; those are over-represented in the sample as a whole.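 Values shown are percent growth following 48 h exposure of cells in 96-well plates to a single concentration of compound; below 10 was considered active.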 Unmarked numbers belong to inactive results. Activity calls are given as the source filed them.

Tests used:
Experiment in all cases: NCI-60 one-dose screen, 48 h (100 = growth as untreated, 0 = no growth, -100 = all killed)
Conditions in all cases: 10 µM
[1] = tested on: SR leukemia
[2] = tested on: RPMI-8226 leukemia
[3] = tested on: OVCAR-8 ovarian
[4] = tested on: OVCAR-5 ovarian
[5] = tested on: OVCAR-4 ovarian
[6] = tested on: SK-OV-3 ovarian
[7] = tested on: IGROV1 ovarian
[8] = tested on: OVCAR-3 ovarian
[9] = tested on: HS 578T breast
[10] = tested on: NCI/ADR-RES ovarian

| SMILES | growth [1] | growth [2] | growth [3] | growth [4] | growth [5] | growth [6] | growth [7] | growth [8] | growth [9] | growth [10] |
| --- | --- | --- | --- | --- | --- | --- | --- | --- | --- | --- |
| COc1ccc2c(=O)cc(C(Cl)(Cl)Cl)oc2c1 | -25.6% (active) | -27.2% (active) | -1.14% (active) | 16.6% | -12.9% (active) | 9.34% (active) | -7.04% (active) | -19.7% (active) | -13.9% (active) | 10.3% |
| N#C/C(=C\N1C(=O)/C(=C/c2cccc([N+](=O)[O-])c2)SC1=S)c1nc2ccccc2s1 | 73.4% | 60.4% | 94.7% | 102% | 61.4% | 77.7% | 83.7% | 90.4% | 95.9% | 94.1% |
| CCOC(=O)c1cc2c(n1Cc1cc(OC)cc(OC)c1)-c1oncc1CC2 | 18% | 39.5% | 26.8% | 49% | 48.9% | 5.06% (active) | 14.3% | -51.2% (active) | -1.17% (active) | 0.862% (active) |
| CC(C)(C)c1ccc(OCCCCCCN2CCNCC2)cc1 | -8.37% (active) | 0.146% (active) | 89.7% | 82.2% | 72% | 86.4% | 80.8% | 82.1% | 72.4% | 79.7% |
| O=C(Nc1cccc([N+](=O)[O-])c1)NN1CCCCCC1 | 108% | 60.5% | 99.2% | 105% | 98.1% | 114% | 109% | 87.4% | 97.2% | 91.4% |
| N#C/C(=C/c1cc([N+](=O)[O-])ccc1Cl)C(N)=O | 8.43% (active) | 68.7% | 82.5% | 107% | 94.2% | 95.5% | 69.9% | 104% | 113% | 98.2% |
| Oc1ccc(/C=N\Nc2ccccn2)c(O)c1 | 11.7% | 26.2% | 26.6% | 61.4% | 32.7% | 32.4% | 22.7% | -2.36% (active) | 65.8% | 0.0991% (active) |
| Cc1nc(Nc2nc3ccccc3o2)nc(-c2cccc([N+](=O)[O-])c2)c1C(=O)Nc1ccc(F)c(Cl)c1 | -8.33% (active) | -41.4% (active) | 6.5% (active) | 33% | 16% | 10% | 40.3% | 6.94% (active) | 4.55% (active) | 3.88% (active) |
| Cc1ccc(C2C=C(c3ccc(Cl)cc3)N=C3SC=CN32)c(Br)c1 (stereo not given) | 0.074% (active) | -0.582% (active) | 80% | 92.8% | 67.4% | 101% | 75.7% | 87.1% | 94.1% | 85.6% |
| Cc1ccccc1C1=N[C@@H](Cc2ccccc2)C(=O)c2c(nc3ccccn23)N1 | 122% | 98.4% | 92.8% | 101% | 98.7% | 111% | 108% | 108% | 102% | 95.6% |
| COc1ccc(C(=O)c2sc3nc(-c4cccs4)ccc3c2N)cc1OC | 14.5% | 43.4% | 53% | 82.2% | 61.2% | 70.9% | 63.3% | 45.1% | 50.4% | 37.8% |
| CNC(=S)Sc1ccc([N+](=O)[O-])cc1[N+](=O)[O-] | 17.3% | 13.7% | 81.3% | 93.7% | 77.1% | 80.2% | 104% | 36.3% | 88.2% | 92.5% |
| O=C(OCC1OC(n2cc(C(F)(F)F)c(=O)[nH]c2=O)CC1OC(=O)c1ccc([N+](=O)[O-])cc1)c1ccc([N+](=O)[O-])cc1 (stereo not given) | 60.4% | 71.9% | 66.8% | 82.9% | 88.2% | 63.1% | 82.3% | 74.1% | 88.5% | 88.7% |
| O=C(COCc1c(-c2ccccc2)no[n+]1[O-])Nc1nc(-c2ccc(Cl)cc2)cs1 | 98.2% | 109% | 101% | 109% | 111% | 95.1% | 112% | 102% | 99.6% | 101% |
| O=C(c1ccccc1)C(Nc1ccccc1)c1ccccc1 (stereo not given) | 96.2% | 84.8% | 87% | 93.3% | 92.3% | 96.9% | 75.9% | 97.1% | 95.1% | 93.1% |
| C=CCn1ccc(=O)nc1SC | 112% | 108% | 100% | 109% | 106% | 105% | 120% | 113% | 106% | 104% |
| Nc1nc2c(ncn2C2OC3COP(=O)(O)OC4C(COP(=O)(O)OC2C3O)OC(n2cnc3c(N)ncnc32)C4O)c(=O)[nH]1 (stereo not given) | 57.8% | 99.4% | 102% | 103% | 105% | 87.3% | 109% | 107% | 105% | 102% |
| CCc1ccc(Nc2cc(C)nc3nc(C)nn23)cc1 | -20.9% (active) | -35.2% (active) | -69.2% (active) | 26.4% | -13.1% (active) | 38.3% | 32.8% | -92.2% (active) | 50.8% | -29.5% (active) |
| COC(=O)[C@]12CC[C@@H](C)[C@H](C)[C@@H]1C1=CC[C@@H]3[C@@]4(C)CC(=O)[C@H](O)[C@@]5(C)COC(=C45)C[C@@]3(C)[C@]1(C)CC2 | -31.7% (active) | -32% (active) | -45.2% (active) | -40.4% (active) | -85.3% (active) | -68.3% (active) | -44.9% (active) | -84.7% (active) | -5.08% (active) | -59.7% (active) |
| COc1ccc2nc(/C=C/c3ccc(N(C)C)cc3)sc2c1 | 86.1% | 104% | 115% | 97.4% | 107% | 197% | 82.5% | 103% | 102% | 93.1% |
| N/C(=N\O)c1cn(C2OC(CO)C(O)C2O)c2ncnc(N)c12 (stereo not given) | -4.39% (active) | -43.6% (active) | -14.4% (active) | 24.3% | -21.6% (active) | -30.2% (active) | -13.7% (active) | -18.3% (active) | -5.15% (active) | 4.77% (active) |
| CC(=O)N(O)c1ccc(/C=C/c2ccccc2)cc1 | 9.19% (active) | 46.8% | 32.1% | 33.1% | 54.7% | 9.48% (active) | -14% (active) | 42% | 61.7% | 22.6% |
| O=[N+]([O-])c1ccc(Br)o1 | 108% | 106% | 108% | 95.4% | 122% | 104% | 101% | 111% | 113% | 99.5% |
| CCCOCC(O)CNCCN (stereo not given) | 99.2% | 101% | 102% | 100% | 102% | 97.4% | 116% | 121% | 112% | 123% |
| Cc1ccc2c(c1)-c1cc(C)nn1-c1ccc(C#N)cc1O2 | 28% | 54.3% | 70.4% | 94.1% | 76.9% | 53.3% | 64.5% | 61.8% | 56.4% | 40.1% |
| COc1ccc(-c2csc(-c3cc(Cl)cc(Cl)c3Cl)n2)cc1 | 88.8% | 93.5% | 29.7% | 109% | 85.2% | 90.5% | 58.3% | 105% | 80.4% | 97.1% |
| COc1cc(CSc2nc3ccc(C)cc3c(=O)n2Cc2ccccc2)cc(OC)c1OC | 18% | 54.1% | 35.2% | 45.4% | 53.1% | 23.9% | 24.3% | -22.7% (active) | 20.7% | 12.7% |
| COc1ccc(/C=C2\CCC3C(CCCC34OCCO4)C2=O)cc1 (stereo not given) | 35.5% | 81.2% | 97.2% | 91.7% | 100% | 97.1% | 83% | 75% | 106% | 75.8% |
